What is called inhibition is the change of the read-out against control, counted positive when it falls.

Among all 190,000 compounds or so, about 1,300 (0.68%) were called active. No stated cut-off is given here; in the data, active means inhibition above about 50%; inactive means the rest. The sample as a whole holds a higher share of actives than the screen did.

Mannose-6-phosphate isomerase (Homo sapiens), sequence (P34949 whole entry, looked up): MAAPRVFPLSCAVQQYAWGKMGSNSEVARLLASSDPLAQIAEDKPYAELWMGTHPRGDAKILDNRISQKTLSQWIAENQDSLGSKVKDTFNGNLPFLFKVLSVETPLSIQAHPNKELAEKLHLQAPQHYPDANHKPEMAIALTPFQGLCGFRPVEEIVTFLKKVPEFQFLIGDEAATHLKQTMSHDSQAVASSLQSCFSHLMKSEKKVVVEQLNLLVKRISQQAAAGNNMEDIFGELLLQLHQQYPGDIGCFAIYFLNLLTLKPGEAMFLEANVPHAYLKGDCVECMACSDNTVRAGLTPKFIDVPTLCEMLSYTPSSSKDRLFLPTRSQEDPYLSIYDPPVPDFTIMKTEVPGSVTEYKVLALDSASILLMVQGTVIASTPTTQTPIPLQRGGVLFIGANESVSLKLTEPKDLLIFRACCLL

This test has as its target Mannose-6-phosphate isomerase (Homo sapiens) (UniProt P34949). The test is described as follows: human PMI inhibitors, high substrate, primary screen, biochemical, fluorescence intensity, high mannose 6-phosphate (AID 1220). To be noted: recombinant PMI enzyme, coupled fluorescence intensity; at 20 µM; stronger effect = higher value.
Turning to `CCOC(=O)C(NC(=O)Nc1ccccc1)(OCC)C(F)(F)F` (stereo not drawn), the inhibition is 5.2% (inactive).

For the compound `O=[N+]([O-])c1cc(CN2CCN(c3ccccc3)CC2)c(O)c2ncccc12`, the inhibition is 35.7% (inactive). For `CCOc1ccccc1-c1c2cc(O)c(=O)cc-2oc2cc(O)c(O)cc12`, the inhibition was 42% (inactive). As for `CCOC(=O)C1=C(CSc2nc(CC)c(C)cc2C#N)OC(N)=C(C#N)C1c1ccccc1` (stereo not drawn), the inhibition is 11.9% (inactive).

As to `O=[N+]([O-])c1cc(-c2ncccn2)cs1`, the inhibition is -6.6% (inactive). In the case of `Clc1cccc(-c2ccc(/C=N/n3cnnc3)o2)c1Cl` it was 1.1% (inactive).

On to `O=c1cc(Nc2ccc3c(c2)OCO3)[nH]c(=O)n1-c1ccc(Br)cc1`, for which the inhibition is 1.9% (inactive). Regarding `Oc1c(CN2CCc3ccccc3C2)cc(Cl)c2cccnc12`, the inhibition was 48.3% (inactive). Take `CSc1ccc(/C=N/NC(=O)CNc2cccc3ccccc23)cc1`: the inhibition was 17.1% (inactive). For `CCCCCCCCNc1nc(Cl)nc(NCCN2CCOCC2)n1` the value was -7.1% (inactive); for `Oc1ccc(CN2CCCCC2)c2cccnc12`, 50.5% (active). For `CCCCC(=O)Nc1ccc(NC(=O)c2cc(OC)c(OC)c(OC)c2)cn1` the value was 3.2% (inactive); for `CCC(CC)COC(=O)C(C#N)c1nc2ccccc2nc1N1CCN(CC)CC1` (stereo not drawn), 17.2% (inactive); for `O=C1C=C(Nc2ccccc2)C(=O)c2ccccc21`, 57.5% (active).

`CCC(C)NCCOCCOc1ccc(C)cc1Br` (stereo not drawn): the inhibition is 0.7% (inactive). For the compound `Nc1nc(SCC(=O)Nc2cc(S(=O)(=O)N3CCOCC3)ccc2Cl)n[nH]1`, the inhibition is -10.9% (inactive). Turning to `CCSc1nnc(NC(=O)CCc2ccc(OC)cc2)s1`, the inhibition was 8.9% (inactive). Take `CN1CCN(S(=O)(=O)c2ccc3c(c2)OCCO3)CC1`: the inhibition is -4.9% (inactive). In the case of `COc1ccc(-c2nnn(CC(=O)N(Cc3ccccc3Cl)C(C(=O)NCC3CCCO3)c3ccco3)n2)cc1OC` (stereo not drawn) it was 23.8% (inactive); in that of `O=C1Nc2ccccc2Oc2cc([N+](=O)[O-])cc(Oc3ccccc3)c21`, -3.2% (inactive); in that of `CCOC(=O)c1cc2cc3ccccc3cc2[nH]1`, 53.2% (active). `CCOC(=O)C(NC(=O)Nc1cccc(C)n1)(OCC(F)(F)F)C(F)(F)F` (stereo not drawn): the inhibition is 59.1% (active). In the case of `O=C(CSc1nnc(-c2cccs2)n1-c1ccccc1)NCC1CCCO1` (stereo not drawn) it was 5.8% (inactive); in that of `Cn1c(/C(C#N)=C/c2ccncc2)nc2ccccc21`, 30.7% (inactive). For `Cc1nc(-c2ccccc2)cn(O)c1=O`, the inhibition was 65.6% (active). In the case of `O=c1[nH]snc1N1CCOCC1`, the inhibition was -7.2% (inactive). For `O=C(Nc1ccc(F)cc1)Nc1cc(OCC(F)(F)F)cc(OCC(F)(F)F)c1`, the inhibition is 8.1% (inactive). As to `NC(=O)C1=C[C@@H](c2ccc(Br)cc2)C[C@@H](OCc2ccc(CO)cc2)O1`, the inhibition was 27.4% (inactive). As for `Cc1ccc(Oc2c(F)c(F)nc(N3CCCC3)c2F)cc1`, the inhibition was 32.2% (inactive). For `O=C(O)C1Sc2[nH]c(=O)sc2C2c3cc(Cl)ccc3OC(=O)C12` (stereo not drawn) the value was 63.5% (active); for `CC(/C=N/Nc1nc(C)cc(=O)[nH]1)=C\c1ccccc1`, -78.9% (inactive); for `COc1ccc(/C=N/S(=O)(=O)CCc2ccccc2)c(OC)c1`, 7.5% (inactive). For `COc1ccc(NC(=O)c2cc3c(=O)n4ccccc4nc3n2C)c(OC)c1` the value was 6.3% (inactive); for `Cc1ccc(-n2nc3ccc(N)cc3n2)cc1`, 31.3% (inactive). In the case of `CCC(=O)OCCNc1cc(Sc2nccn2C)c2nonc2c1[N+](=O)[O-]` it was 50.8% (active); in that of `C/C(=C\C=C(C#N)C#N)c1cc(C#N)c(N)o1`, 70.9% (active). Turning to `COCCOC(=O)/C(=C/c1ccc(OC(=O)c2ccccc2)cc1)C(C)=O`, the inhibition was 0.4% (inactive). Regarding `Cc1ccc(OC(=O)C(F)(F)F)c2c1NCCC2`, the inhibition is 11.5% (inactive).

For `Nn1c(SCc2ccccn2)nncc1=O`, the inhibition is -1.6% (inactive). In the case of `Cc1ccc2cccc(NC3OC(=O)c4ccccc43)c2n1` (stereo not drawn) it was 59.9% (active); in that of `COc1cc(C)ccc1OCCOCCOc1cccc2ccc(C)nc12`, 8.5% (inactive); in that of `CCNCc1ccc(OCc2ccccc2F)c(OC)c1`, -4.4% (inactive). For `CCOC(=O)c1ccc(NC(=S)NC2CCCC2)cc1` the value was -1.3% (inactive). Take `O=C(OCCN1CCOCC1)c1cccs1`: the inhibition was 9% (inactive). Consider `Cc1ccc(Nc2nc(Nc3ccc(C)cc3)nc(SC3=NCCS3)n2)cc1`, for which the inhibition was 8.1% (inactive).

For `Cn1c(=O)c2c(nc(N3CCCC3)n2CC(O)CO)n(C)c1=O` (stereo not drawn), the inhibition was -12.4% (inactive). For `COc1ccc(NC(=O)c2sccc2C)cn1` the value was 12.5% (inactive); for `CCC(Sc1ncccc1C(=O)O)C(=O)N1CCCC1` (stereo not drawn), -5.9% (inactive). For `CC1CCCCN1C(=O)C12CCC(C)(C(=O)C1)C2(C)C` (stereo not drawn), the inhibition was 48.1% (inactive). Regarding `c1ccc(COC2CCCN(Cc3nc(-c4cccs4)no3)C2)nc1` (stereo not drawn), the inhibition was 13.3% (inactive). In the case of `CCOC(=O)/C(=C/c1ccc(OC(=O)c2ccncc2)cc1)C(C)=O` it was 61.4% (active); in that of `COc1ccc(C2C(C#N)=C(N)OC3=C2C(=O)CCC3)cc1OC` (stereo not drawn), -4% (inactive). For `CCOC(=O)C1(Cc2ccc(Cl)cc2)CCN(CCCn2cccn2)CC1` the value was 3.5% (inactive); for `Cc1ccc(C(=O)N/N=C/c2ccc(N3CCOCC3)cc2)c(C)c1`, -8% (inactive); for `CC(C)(C)NC(=O)NC(=O)COC(=O)c1cccc(F)c1`, 10.3% (inactive).

Take `COc1ccc2c(C)cc(=O)[nH]c2c1`: the inhibition was -3% (inactive). Consider `Clc1ccc(CCNc2nc3ccccc3s2)cc1`, for which the inhibition is 1.2% (inactive). For `CCOC(=O)c1c(-c2ccc(C)s2)csc1NC(=O)c1cccs1` the value was -3.8% (inactive); for `CCc1[nH]c(=O)[nH]c1C(C)S(=O)(=O)c1ccc(C)cc1` (stereo not drawn), 70.3% (active). As to `CCOC(=O)c1nn(-c2ccc(C)cc2)c(=O)c2c(N)scc12`, the inhibition is 61.7% (active). In the case of `COc1ccc(CCNC(=O)CN2C(=O)NC(C)(c3ccc([N+](=O)[O-])cc3)C2=O)cc1` (stereo not drawn) it was -0.6% (inactive); in that of `CCOC(=O)/C=C/C(=O)OCC(=O)Nc1c(Cl)cccc1Cl`, -9.4% (inactive).

`Cc1cc(=O)n(C)c2ccccc12`: the inhibition was -8.5% (inactive).

As for `CCc1cccc(NC(=O)Cn2cc(C=O)c3ccccc32)c1`, the inhibition is -9.7% (inactive). With `CC(C)(C)NC(=O)NC(=O)CN1CCN(c2ccccc2)CC1`, the inhibition is -4.3% (inactive). Regarding `O=C1NC(=Nc2ccccc2)c2ccc([N+](=O)[O-])cc21`, the inhibition was -7.3% (inactive).

For `O=[N+]([O-])c1cc2c(cc1/C=N/n1cnnc1)OCO2`, the inhibition was 13% (inactive). On to `C(=N\Nc1ccccn1)/c1ccc(N2CCOCC2)cc1`, for which the inhibition was 23.5% (inactive).

Consider `CCOc1c(Cl)cc(CNc2ccc(S(N)(=O)=O)cc2)cc1OC`, for which the inhibition is -2% (inactive). In the case of `CN(CC(=O)Nc1ccc(F)cc1)c1ccc(S(=O)(=O)N2CCCC2)cn1` it was 1.4% (inactive). For `CCCSc1cc(NCCOC(C)=O)c([N+](=O)[O-])c2nonc12` the value was 57.6% (active); for `Cc1ccccc1Nc1ncccc1C(=O)N1CCOCC1`, -9.3% (inactive). Consider `CCCCn1c(N)c(S(=O)(=O)c2ccc(C)cc2)c2nc3ccccc3nc21`, for which the inhibition is 20.2% (inactive). In the case of `c1cc(Nc2cccc3nccnc23)c2nccnc2c1` it was 54.4% (active). In the case of `NC(=O)C1=C[C@H](c2ccc(C(F)(F)F)cc2)C[C@H](OCc2ccc(CO)cc2)O1` it was 43.9% (inactive); in that of `CC1CCCC(C)N1/N=C/c1ccc(Cl)cc1` (stereo not drawn), -10.4% (inactive).

With `Nc1ccc(NC(=O)c2ccco2)c(Cl)c1`, the inhibition was -1.2% (inactive). Turning to `COc1ccc2c(c1)CC/C2=N\OC(=O)c1cccc(C)c1`, the inhibition is 2.5% (inactive).

Turning to `Cc1ccc(C(=O)NNC(=O)C2CCN(c3nc(C)cc(C)n3)CC2)cc1`, the inhibition is -8.6% (inactive). For `FCCCOc1ccc(-c2nccc(-c3ccc(Br)cc3)n2)cc1` the value was 8.4% (inactive); for `CCN(CC)S(=O)(=O)c1cccc(C(=O)N/N=C/c2ccc(OC)c(O)c2)c1`, 6.1% (inactive); for `O=C(NC1CC1)C1=C[C@H](C2CC2)C[C@H](OCCCCO)O1`, 0.3% (inactive). In the case of `COc1ccc(NC(=O)c2ccc(NC(=O)C(C)C)cc2)c([N+](=O)[O-])c1` it was 1.6% (inactive); in that of `CN1CC=C2C(C#N)=C(N)C(C#N)(C#N)[C@H](c3ccoc3)[C@H]2C1`, 15.1% (inactive); in that of `CC(C)c1ccc(S(=O)(=O)/N=C2/C=C(Sc3ncn[nH]3)C(=O)c3ccccc32)cc1`, 80% (active). Consider `CCc1ccc2c(c1)c1nc(C)sc1n2CC`, for which the inhibition was 55.2% (active). For the compound `CC(=O)NC(Cc1cc(C)ccc1C)C(=O)N1CCN(C(=O)c2ccccc2Br)CC1` (stereo not drawn), the inhibition is -3.4% (inactive). In the case of `C=CCn1c(SCC(=O)Nc2cccc3ccccc23)nc(O)c(CC)c1=O` it was -3.4% (inactive); in that of `Cc1ccc(OCC(=O)c2cc(C)n(Cc3cccs3)c2C)c([N+](=O)[O-])n1`, 26.4% (inactive); in that of `COc1ccc(CNCC(O)(c2ccc(Cl)cc2)c2ccc(Cl)cc2)cc1`, 0% (inactive). For `CC1N(C)c2cccc3cccc(c23)N1C` the value was 62.9% (active); for `COc1ccc(CCn2c(N)c(C(=O)NCc3ccco3)c3nc4ccccc4nc32)cc1`, 48.2% (inactive).

Turning to `O=C1NC(c2ccc(-c3ccccc3[N+](=O)[O-])o2)C(C(=O)c2ccccc2)C(O)(C(F)(F)F)N1` (stereo not drawn), the inhibition is 50.5% (active). Consider `COc1cc(Br)cc(C=Nc2cccc(C(F)(F)F)c2)c1O`, for which the inhibition was 15.9% (inactive). In the case of `COc1ccc(C=Nc2ccc3[nH]ncc3c2)c(O)c1` it was 59.8% (active); in that of `CC(=Nc1ccccc1)C1=C(O)CSC1=O`, -2.7% (inactive); in that of `CN(C)c1ccc(C=Nc2ccccc2)cc1`, -10.5% (inactive). In the case of `COc1cc(N2CCCC2)c(OC)cc1C=O` it was 53.6% (active).

The record behind these values is PubChem BioAssay AID1220 (Sanford-Burnham Center for Chemical Genomics, 2008).
